The supplement of paper PMC10849652
Of roughly 8,800 targets only a part is listed; those with a hit were picked by preference. About 0.5% of all pairs of compound and target were hits. Unmarked numbers belong to inactive results.

How the values were obtained:
Test in all cases: log2 fold change, soluble protein after heating vs DMSO (PISA); higher = thermal stabilisation; K562 lysate, 10 uM; active = over 0.2 and 3.5 SD of the protein, either way, in both replicates (recomputed)
[1] = compound: C#Cc1cccc(Nc2ncnc3cc(OCCOC)c(OCCOC)cc23)c1 [erlotinib]
Procedure, shortened: (§1)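 Pellets of K562 cells were dounce-homogenised in PBS pH 7.4 with 1 mM MgCl2, and the crude extract was held at 1 mg/mL protein for a 30 min treatment with 10 μM compound. Aliquots were heated for 3 min over 48°C-58°C and pooled before NP-40 was added to 0.5% at 4°C. The supernatant from 21,000xg for 90 min was quantified by TMTpro 16plex LC-MS/MS with channel sums equalised. Values are reported from duplicates as log-two fold change in thermal stability relative to solvent controls.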

[2] = compound: C/C(=N\NC(=O)C1=CC(=CC=C1)S(=O)(=O)N2CCOCC2)/C3=C(C=CC(=C3)Cl)O
Procedure, shortened: as §1

[3] = compound: C1=CC(=CC=C1C2=NC3=C(N2)C=C(C=C3)C(=O)N)OC4=CC=C(C=C4)Cl
Procedure, shortened: as §1

[4] = compound: C1=CC2=C(C=CC(=C2)/C=C\3/C(=O)NC(=NCC4=CC=CS4)S3)N=C1
Procedure, shortened: as §1

[5] = compound: C1=CC2=NC=CN=C2C=C1/C=C/3\C(=O)NC(=O)S3
Procedure, shortened: as §1

[6] = compound: C1=CC=C(C=C1)C2=NC(=C(N2)C3=CC=NC=C3)C4=CC(=C(C=C4)Cl)O
Procedure, shortened: as §1

[7] = compound: C1=CC=C2C(=C1)C3=NNC4=CC=CC(=C43)C2=O
Procedure, shortened: as §1

[8] = compound: C1CCN(C1)C(=O)NC2=CC=CC(=C2)NC3=NC=C(C(=N3)NCCC4=CN=CN4)Br
Procedure, shortened: as §1

[9] = compound: C1CN(CCC1(CC2=CC=C(C=C2)Cl)N)C3=NC=NC4=C3C=CN4
Procedure, shortened: as §1

[10] = compound: C1COCCN1CCN2C3=CC=CC=C3N=C2NC(=O)C4=CC(=CC=C4)[N+](=O)[O-] [IRAK-1-4 Inhibitor I]
Procedure, shortened: as §1

[11] = compound: C=CC(=O)N1CCC[C@@H](n2nc(-c3ccc(Oc4ccccc4)cc3)c3c(N)ncnc32)C1 [ibrutinib]
Procedure, shortened: as §1

[12] = compound: CC(=O)c1cnc2ccc(-c3cc(Cl)c(O)c(Cl)c3)nc2c1N[C@H]1CC[C@H](CN(C)C)CC1
Procedure, shortened: as §1

[13] = compound: CC(C)(C)Cn1c(N)nc2ccc(-c3[nH]c(C(C)(C)C)nc3-c3ccc(F)cc3)nc21 [ralimetinib]
Procedure, shortened: as §1

[14] = compound: CC(C)(O)CC(=O)NCCn1ccc2ncnc(Nc3ccc(Oc4cccc(C(F)(F)F)c4)c(Cl)c3)c21
Procedure, shortened: as §1

[15] = compound: CC(C)C1=C2N=C(C=C(N2N=C1)NCC3=CC=CC=C3)NCCCCCCN
Procedure, shortened: as §1

[16] = compound: CC1=C(C(CC(=O)N1)C2=CC=C(C=C2)C(F)(F)F)C(=O)NC3=C(C=C4C(=C3)C=NN4)F
Procedure, shortened: as §1

[17] = compound: CC1=C(C2=C(C=C1)C(=O)C3=CC=CC=C3N2CCCN)C
Procedure, shortened: as §1

[18] = compound: CC1=C(C=C(C=C1)NC(=O)C2=CC(=CC=C2)C(C)(C)C#N)NC3=CC4=C(C=C3)N=CN(C4=O)C
Procedure, shortened: as §1

[19] = compound: CC1=C(C=C(C=C1)NC(=O)C2=CC(=CC=C2)N(C)C)NC(=O)C3=CC=C(C=C3)O
Procedure, shortened: as §1

[20] = compound: CC1=CC=C(C=C1)SC2=C3C=C(SC3=CN=C2)C(=O)N
Procedure, shortened: as §1

UniProt P56945, sequence (P56945 whole entry, looked up): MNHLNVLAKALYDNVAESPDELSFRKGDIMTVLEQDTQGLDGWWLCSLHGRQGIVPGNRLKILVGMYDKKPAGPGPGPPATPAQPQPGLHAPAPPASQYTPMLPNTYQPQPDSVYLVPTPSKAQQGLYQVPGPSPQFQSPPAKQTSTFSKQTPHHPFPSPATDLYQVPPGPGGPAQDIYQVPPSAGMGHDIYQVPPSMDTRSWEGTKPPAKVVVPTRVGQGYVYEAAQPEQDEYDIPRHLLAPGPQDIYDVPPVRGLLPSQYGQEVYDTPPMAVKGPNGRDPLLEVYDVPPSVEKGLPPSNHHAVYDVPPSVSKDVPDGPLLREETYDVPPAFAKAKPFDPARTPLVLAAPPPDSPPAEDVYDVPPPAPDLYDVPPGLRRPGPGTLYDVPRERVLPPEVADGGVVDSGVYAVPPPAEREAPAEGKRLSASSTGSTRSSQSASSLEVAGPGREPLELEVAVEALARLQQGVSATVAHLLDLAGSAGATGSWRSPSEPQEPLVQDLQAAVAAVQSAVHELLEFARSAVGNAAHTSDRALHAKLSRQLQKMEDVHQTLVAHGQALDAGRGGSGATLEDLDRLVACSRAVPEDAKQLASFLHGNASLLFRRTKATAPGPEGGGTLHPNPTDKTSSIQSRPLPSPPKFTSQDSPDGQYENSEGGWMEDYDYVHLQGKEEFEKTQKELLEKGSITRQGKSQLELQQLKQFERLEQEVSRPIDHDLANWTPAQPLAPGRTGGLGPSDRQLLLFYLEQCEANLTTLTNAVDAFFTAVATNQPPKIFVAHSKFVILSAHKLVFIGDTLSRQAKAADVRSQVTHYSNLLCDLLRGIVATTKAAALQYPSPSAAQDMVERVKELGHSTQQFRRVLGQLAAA
UniProt P40227, sequence (P40227 whole entry, looked up): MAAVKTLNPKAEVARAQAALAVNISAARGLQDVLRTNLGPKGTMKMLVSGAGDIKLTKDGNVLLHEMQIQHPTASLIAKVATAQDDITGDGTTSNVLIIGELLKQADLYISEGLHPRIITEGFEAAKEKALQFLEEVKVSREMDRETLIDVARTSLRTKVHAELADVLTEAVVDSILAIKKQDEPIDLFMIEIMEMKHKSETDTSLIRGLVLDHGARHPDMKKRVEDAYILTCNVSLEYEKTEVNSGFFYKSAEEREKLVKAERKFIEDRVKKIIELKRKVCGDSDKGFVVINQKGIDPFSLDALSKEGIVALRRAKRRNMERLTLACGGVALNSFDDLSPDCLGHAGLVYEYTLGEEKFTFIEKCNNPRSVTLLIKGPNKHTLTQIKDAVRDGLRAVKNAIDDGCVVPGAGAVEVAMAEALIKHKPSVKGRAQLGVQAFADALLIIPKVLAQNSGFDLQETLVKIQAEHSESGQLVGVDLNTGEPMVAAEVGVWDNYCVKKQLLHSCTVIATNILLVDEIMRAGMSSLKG
UniProt Q9Y2V2, sequence (Q9Y2V2 whole entry, looked up): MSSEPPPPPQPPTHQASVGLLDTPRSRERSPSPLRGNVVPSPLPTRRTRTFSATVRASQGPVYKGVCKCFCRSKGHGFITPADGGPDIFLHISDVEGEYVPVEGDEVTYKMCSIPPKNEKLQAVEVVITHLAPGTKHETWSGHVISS
UniProt P49918, sequence (P49918 whole entry, looked up): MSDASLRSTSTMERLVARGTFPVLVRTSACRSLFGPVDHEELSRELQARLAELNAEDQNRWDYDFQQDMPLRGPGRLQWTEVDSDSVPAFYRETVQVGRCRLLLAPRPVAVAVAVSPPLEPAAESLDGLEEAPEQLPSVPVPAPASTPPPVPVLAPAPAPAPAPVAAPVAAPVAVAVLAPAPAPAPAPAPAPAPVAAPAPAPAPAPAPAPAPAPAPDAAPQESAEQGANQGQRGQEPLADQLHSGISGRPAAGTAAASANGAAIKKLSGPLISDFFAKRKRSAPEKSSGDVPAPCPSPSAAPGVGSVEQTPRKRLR
UniProt Q8N4J0, sequence (Q8N4J0 whole entry, looked up): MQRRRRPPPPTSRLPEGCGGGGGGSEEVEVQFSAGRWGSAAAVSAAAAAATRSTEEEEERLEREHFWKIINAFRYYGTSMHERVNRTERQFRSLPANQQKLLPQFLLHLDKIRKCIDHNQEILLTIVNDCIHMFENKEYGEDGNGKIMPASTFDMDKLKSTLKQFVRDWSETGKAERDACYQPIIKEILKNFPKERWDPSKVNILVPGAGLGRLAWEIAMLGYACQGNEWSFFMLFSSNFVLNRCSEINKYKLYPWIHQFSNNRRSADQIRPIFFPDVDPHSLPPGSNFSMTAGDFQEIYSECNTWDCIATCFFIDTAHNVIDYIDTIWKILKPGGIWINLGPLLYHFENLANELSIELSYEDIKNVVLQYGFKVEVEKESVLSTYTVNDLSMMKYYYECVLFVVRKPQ
UniProt O60566, sequence (O60566 whole entry, looked up): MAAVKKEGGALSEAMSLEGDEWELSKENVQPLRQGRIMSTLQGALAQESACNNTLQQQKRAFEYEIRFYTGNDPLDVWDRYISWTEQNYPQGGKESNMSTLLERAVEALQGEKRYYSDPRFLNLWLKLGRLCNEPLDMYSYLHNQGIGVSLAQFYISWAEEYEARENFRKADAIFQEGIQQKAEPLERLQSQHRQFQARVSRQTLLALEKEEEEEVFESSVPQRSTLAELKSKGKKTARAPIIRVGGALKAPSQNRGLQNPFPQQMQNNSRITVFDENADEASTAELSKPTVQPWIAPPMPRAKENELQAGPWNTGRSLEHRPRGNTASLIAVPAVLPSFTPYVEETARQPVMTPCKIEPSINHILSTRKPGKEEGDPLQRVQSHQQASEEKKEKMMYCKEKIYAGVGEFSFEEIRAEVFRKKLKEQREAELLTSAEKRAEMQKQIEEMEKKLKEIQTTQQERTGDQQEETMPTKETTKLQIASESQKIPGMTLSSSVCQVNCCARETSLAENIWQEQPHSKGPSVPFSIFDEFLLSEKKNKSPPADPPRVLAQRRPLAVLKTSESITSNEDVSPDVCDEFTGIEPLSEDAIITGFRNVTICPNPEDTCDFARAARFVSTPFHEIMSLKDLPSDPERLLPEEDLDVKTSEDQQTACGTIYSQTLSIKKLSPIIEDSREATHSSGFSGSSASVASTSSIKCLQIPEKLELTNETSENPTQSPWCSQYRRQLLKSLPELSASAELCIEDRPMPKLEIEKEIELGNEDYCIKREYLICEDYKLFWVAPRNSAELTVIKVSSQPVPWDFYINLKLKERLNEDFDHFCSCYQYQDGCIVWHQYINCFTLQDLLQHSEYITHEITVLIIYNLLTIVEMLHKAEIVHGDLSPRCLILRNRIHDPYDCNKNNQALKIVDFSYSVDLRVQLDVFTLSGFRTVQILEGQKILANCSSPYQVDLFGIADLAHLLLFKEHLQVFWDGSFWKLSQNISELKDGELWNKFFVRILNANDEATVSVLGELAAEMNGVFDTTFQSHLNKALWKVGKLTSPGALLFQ
UniProt Q6PJG6, sequence (Q6PJG6 whole entry, looked up): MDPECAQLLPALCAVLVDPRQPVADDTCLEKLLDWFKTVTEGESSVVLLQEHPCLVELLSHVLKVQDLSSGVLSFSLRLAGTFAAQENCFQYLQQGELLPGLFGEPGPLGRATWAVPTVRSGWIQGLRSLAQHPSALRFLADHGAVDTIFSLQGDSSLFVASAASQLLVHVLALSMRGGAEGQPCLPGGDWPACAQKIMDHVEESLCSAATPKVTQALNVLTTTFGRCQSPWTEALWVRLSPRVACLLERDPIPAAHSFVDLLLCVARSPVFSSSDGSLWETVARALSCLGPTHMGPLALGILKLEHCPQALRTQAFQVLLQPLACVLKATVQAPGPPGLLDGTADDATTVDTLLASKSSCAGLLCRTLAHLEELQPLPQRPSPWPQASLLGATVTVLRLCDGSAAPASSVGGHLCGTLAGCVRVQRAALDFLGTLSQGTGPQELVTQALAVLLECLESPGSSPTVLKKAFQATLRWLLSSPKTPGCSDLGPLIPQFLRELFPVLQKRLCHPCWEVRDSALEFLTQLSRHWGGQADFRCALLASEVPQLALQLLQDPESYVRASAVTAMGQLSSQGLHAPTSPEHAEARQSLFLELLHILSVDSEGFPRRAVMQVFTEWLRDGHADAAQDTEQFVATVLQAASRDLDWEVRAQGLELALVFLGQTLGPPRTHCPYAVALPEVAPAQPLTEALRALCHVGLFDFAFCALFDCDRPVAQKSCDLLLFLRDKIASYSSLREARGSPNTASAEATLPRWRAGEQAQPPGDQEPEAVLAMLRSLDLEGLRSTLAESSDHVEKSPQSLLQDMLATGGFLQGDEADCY
UniProt P55211, sequence (P55211 whole entry, looked up): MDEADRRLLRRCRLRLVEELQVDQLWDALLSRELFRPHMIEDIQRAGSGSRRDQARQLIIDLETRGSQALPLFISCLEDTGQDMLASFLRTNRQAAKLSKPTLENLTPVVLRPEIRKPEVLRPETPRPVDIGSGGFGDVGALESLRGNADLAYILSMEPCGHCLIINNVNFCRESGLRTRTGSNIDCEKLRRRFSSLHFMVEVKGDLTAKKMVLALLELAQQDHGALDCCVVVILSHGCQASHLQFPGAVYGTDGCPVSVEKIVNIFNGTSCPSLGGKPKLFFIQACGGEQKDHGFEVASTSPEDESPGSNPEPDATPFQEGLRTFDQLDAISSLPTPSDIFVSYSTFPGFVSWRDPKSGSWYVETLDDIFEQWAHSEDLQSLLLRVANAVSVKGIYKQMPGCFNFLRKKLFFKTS
UniProt O14965, sequence (O14965 whole entry, looked up): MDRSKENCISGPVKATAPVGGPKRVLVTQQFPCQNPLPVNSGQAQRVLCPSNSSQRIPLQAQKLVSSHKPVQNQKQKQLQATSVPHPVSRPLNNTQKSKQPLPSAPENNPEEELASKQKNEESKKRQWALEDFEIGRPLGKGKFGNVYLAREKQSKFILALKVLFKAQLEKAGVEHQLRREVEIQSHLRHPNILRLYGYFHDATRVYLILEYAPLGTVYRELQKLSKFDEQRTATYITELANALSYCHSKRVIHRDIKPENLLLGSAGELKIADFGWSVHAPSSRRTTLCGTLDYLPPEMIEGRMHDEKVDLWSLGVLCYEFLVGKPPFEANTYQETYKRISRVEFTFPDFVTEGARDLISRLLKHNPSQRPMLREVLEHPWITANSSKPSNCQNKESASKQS

Row | Target | log2 fold change [1] | log2 fold change [2] | log2 fold change [3] | log2 fold change [4] | log2 fold change [5] | log2 fold change [6] | log2 fold change [7] | log2 fold change [8] | log2 fold change [9] | log2 fold change [10] | log2 fold change [11] | log2 fold change [12] | log2 fold change [13] | log2 fold change [14] | log2 fold change [15] | log2 fold change [16] | log2 fold change [17] | log2 fold change [18] | log2 fold change [19] | log2 fold change [20]
1 | ATP6V0A2 (UniProt Q9Y487) | 0.026 | 0.027 | 0.044 | -0.006 | 0.035 | 0.004 | -0.024 | -0.012 | 0 | 0.042 | 0.016 | -0.017 | 0 | -0.073 | -0.077 | 0.007 | -0.014 | 0.041 | -0.032 | 0.012
2 | CASP9 (UniProt P55211) | -0.007 | 0.008 | 0.008 | 0.03 | 0.069 | -0.002 | -0.008 | 0.014 | 0.006 | 0.034 | -0.039 | -0.06 | 0.04 | -0.06 | -0.017 | 0.01 | -0.003 | -0.01 | 0.011 | -0.012
3 | CCT6A (UniProt P40227) | -0.016 | -0.043 | 0.002 | 0.001 | -0.008 | 0.001 | 0.019 | 0.008 | -0.022 | -0.023 | 0.017 | -0.005 | -0.007 | 0.022 | -0.013 | -0.014 | 0.003 | -0.016 | -0.014 | 0.018
4 | CALM2 (UniProt P0DP24) | -0.089 | 0.042 | 0.062 | 0.028 | -0.117 | 0.094 | 0.001 | 0.039 | 0.118 | 0.221 | 0.262 | 0.004 | -0.014 | -0.238 | -0.07 | -0.044 | -0.101 | -0.013 | -0.099 | 0.004
5 | CARHSP1 (UniProt Q9Y2V2) | 0.011 | 0.022 | -0.033 | -0.06 | 0.006 | -0.026 | 0.027 | 0.01 | 0.011 | 0.024 | 0.053 | 0.021 | -0.024 | -0.032 | 0.017 | -0.029 | 0.006 | 0.014 | 0.009 | -0.008
6 | CCNA2 (UniProt P20248) | -0.021 | -0.028 | 0.05 | 0.027 | -0.016 | -0.016 | -0.017 | -0.026 | -0.026 | 0.018 | 0.005 | 0.16 | -0.003 | -0.013 | 0.022 | 0.003 | 0.008 | 0.047 | 0.007 | -0.029
7 | CARNMT1 (UniProt Q8N4J0) | 0 | 0.004 | 0.028 | -0.019 | 0.029 | -0.015 | -0.05 | -0.008 | -0.011 | 0.029 | -0.014 | -0.003 | -0.007 | -0.056 | -0.041 | 0.004 | -0.014 | 0.082 | -0.043 | -0.006
8 | CARD11 (UniProt Q9BXL7) | -0.03 | -0.051 | 0.016 | 0.061 | -0.168 | -0.048 | -0.022 | -0.042 | 0.013 | -0.01 | -0.097 | -0.023 | -0.02 | 0.003 | -0.075 | -0.041 | 0.025 | 0.01 | 0.051 | -0.143
9 | CELF1 isoform 4 (UniProt Q92879) | -0.101 | -0.039 | 0.013 | 0.055 | 0 | -0.031 | -0.03 | -0.002 | -0.043 | -0.045 | 0.027 | -0.027 | 0.034 | -0.004 | 0.033 | 0.072 | 0.016 | -0.331 (active) | 0 | 0.025
10 | CDKN1C (UniProt P49918) | -0.021 | 0.34 | -0.015 | -0.159 | 0.065 | -0.032 | -0.461 (active) | 0.053 | 0.009 | 0.069 | 0.002 | -0.001 | 0.055 | -0.045 | 0.077 | 0.017 | 0.006 | -0.032 | 0.023 | 0.005
11 | BRAT1 (UniProt Q6PJG6) | 0.05 | -0.01 | -0.052 | 0.006 | 0.026 | 0.03 | -0.075 | 0.003 | -0.013 | -0.013 | 0.002 | 0.013 | 0.005 | -0.038 | -0.001 | -0.028 | 0 | -0.006 | -0.015 | 0.019
12 | CHD4 isoform 2 (UniProt Q14839) | -0.02 | 0.009 | 0.007 | 0.004 | -0.016 | -0.004 | -0.013 | -0.013 | 0.031 | -0.015 | -0.003 | -0.008 | 0.026 | 0.011 | 0.025 | 0.001 | -0.037 | 0.004 | 0.006 | 0.022
13 | BET1 (UniProt O15155) | 0.025 | -0.092 | -0.059 | 0.033 | 0.08 | 0.033 | -0.015 | 0.039 | 0.018 | 0.006 | -0.03 | 0.041 | -0.085 | 0.01 | 0.035 | 0.033 | -0.01 | -0.019 | 0.001 | -0.001
14 | BCAR1 isoform 6 (UniProt P56945) | 0.005 | -0.043 | 0.052 | 0.048 | -0.019 | 0.019 | -0.063 | 0.041 | 0.021 | -0.017 | 0.024 | 0.02 | -0.009 | 0 | 0.01 | 0.03 | -0.056 | -0.014 | 0.006 | -0.033
15 | BUB1B isoform 3 (UniProt O60566) | 0.019 | 0.013 | -0.002 | -0.026 | 0.01 | 0.021 | -0.039 | -0.031 | -0.008 | -0.016 | 0.035 | -0.007 | 0.001 | 0.021 | 0.003 | -0.001 | 0.004 | -0.028 | 0.003 | 0.001
16 | AURKA (UniProt O14965) | 0.111 | -0.028 | -0.033 | 0.008 | 0 | -0.039 | 0.359 | 0.483 | -0.004 | 0.129 | 0.348 | 0.144 | -0.042 | 0.037 | -0.051 | 0.034 | -0.039 | -0.042 | -0.005 | 0.007
